The record followed here is PubChem BioAssay (Tox21).

Molecules are shown by their SMILES. Several values for one entry are separate records, joined by “and”; a condition that tells them apart may be missing. Equal entries are not always repeated. Records with an inconclusive call do not appear. Some compounds were tested as several samples or in several runs, with calls that do not always agree. Activity calls are given as the source filed them. Unless noted, the call rests on the fitted dose curve; in most records, active means well fitted curve in the direction sought with a large enough effect in the repeat runs; inconclusive means weak or mixed curves; inactive means no such curve, though single readings can be large; an effect the other way counts as inactive or inconclusive.

Assay [1] in a line: qHTS assay to identify small molecule antagonists of the estrogen related receptor (ERR) signaling pathway from Tox21 library - cell viability counter screen (AID 1224834). Further: nearly all actives have a fitted effect of over 30% in size. Put shortly:
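Seeded ERR cells were rested 6 h at 37 C/5% CO2 before compounds, positive and negative controls or DMSO were added. Incubation continued for 17.5 h, and viability was then quantified by CellTiter-Fluor fluorescence.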

Assay [2] addresses Luciferin 4-monooxygenase (Photinus pyralis) (UniProt P08659). The assay is described as follows: qHTS assay to identify small molecule inhibitors of firefly luciferase (AID 1224835). Further: nearly all actives have a fitted effect of over 25% in size. Further: potency means the concentration at half of the fitted maximal effect. An outline of the steps: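 Inhibition of purified Photinus luciferase is measured by luminescence. Substrate levels (D-luciferin, ATP) sit at their KM values. Each compound is tested in a concentration series.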
Background: Quantitative high-throughput screening tests each substance at several concentrations.

Assay [3] can be described thus: qHTS assay to identify small molecule agonists of the constitutive androstane receptor (CAR) signaling pathway - cell viability counter screen (AID 1224836). Further: nearly all actives have a fitted effect of over 45% in size. Put shortly:
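Fluorescence from CellTiter-Fluor indicates live cells after 23 h exposure. The human hepatoma line expresses hCAR and a CYP2B6-2.2kb reporter. Incubation medium contains 0.75 uM PK11195 (final).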

Assay [4] can be described thus: qHTS assay to identify small molecule antagonists of the constitutive androstane receptor (CAR) signaling pathway - cell viability counter screen (AID 1224837). Further: nearly all actives have a fitted effect of over 45% in size. An outline of the steps:
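To flag cytotoxic false antagonists, HepG2 hCAR/CYP2B6-2.2kb cells were treated 23 hr with 15-concentration compound series and 50 nM CITCO at 37 C/5% CO2; CellTiter-Fluor fluorescence was the measured end point.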

For assay [5], the target named is Nuclear receptor subfamily 1 group I member 3 (Homo sapiens) (UniProt Q14994). The assay is described as follows: qHTS assay to identify small molecule antagonists of the constitutive androstane receptor (CAR) signaling pathway (AID 1224838).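 Further: HepG2 cells stably expressing hCAR with CYP2B6 luciferase reporter stimulated by CITCO; nearly all actives have a fitted effect of over 40% in size.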 Put shortly: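 Human hepatoma HepG2 cells expressing hCAR and a CYP2B6 promoter (2.2 kb) luciferase construct; compound titration (15 points) with 50 nM CITCO final, 24 h at 37 C/5% CO2; luminescence via ONE-Glo after 30 min at room temperature.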

The target is the same in assay [6]. The assay is described as follows: qHTS assay to identify small molecule agonists of the constitutive androstane receptor (CAR) signaling pathway (AID 1224839). Further: nearly all actives have a fitted effect of over 15% in size. Further: potency means the concentration at half of the fitted maximal effect.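 On activation: HepG2 cells stably carrying human CAR and a CYP2B6 luciferase reporter.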 Put shortly: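 Stable hCAR/CYP2B6-2.2kb HepG2 line in DMEM with 10% FBS; compounds (15 concentrations) and 0.75 uM PK11195 final, 24 h at 37 C/5% CO2, then ONE-Glo luminescence after 30 min.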
Assay [7] in a line: qHTS assay to identify small molecule antagonists of the estrogen related receptor signaling pathway with the pleiotropic PPARgamma coactivator (PGC) from Tox21 10K library - cell viability counter screen (AID 1224840; active means well fitted cell-killing curve with a large enough effect in the repeat runs, not every such curve was filed as active; further: nearly all actives have a fitted effect of over 40% in size). An outline of the steps:
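Seeded PGC/ERR cells (2,000/well, 6 h, 37 C/5% CO2) get compound by pin tool; 17.5 h incubation at 37 C; CellTiter-Fluor added, 30 min, fluorescence measured.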

Assay [8] can be described thus: qHTS assay to identify small molecule antagonists of the estrogen related receptor signaling pathway with the pleiotropic PPARgamma coactivator (PGC) from Tox21 10K library (AID 1224841; call rule not given here; further: actives are mostly falling curves and most rising ones were filed inactive; nearly all actives have a fitted effect of over 50% in size; further: potency means the concentration at half of the fitted maximal effect). An outline of the steps:
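Test chemicals dissolved in DMSO were applied to pre-incubated (6 h) PGC/ERR cells at 2,000 cells/well for an 18 h, 37 C treatment; reporter luminescence was then read using One-Glo.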

A short description of assay [9]: qHTS assay to identify small molecule agonists of the estrogen related receptor signaling pathway with the pleiotropic PPARgamma coactivator (PGC) from Tox21 10K library (AID 1224842). Further: nearly all actives have a fitted effect of over 15% in size. An outline of the steps:
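Luminescence from One-Glo (30 min, room temperature) measured after PGC/ERR cells had 18 h at 37 C with pinned compound (23 nL in DMSO). Cells had been seeded at 2,000 per well and pre-incubated 6 h.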

Assay [10] addresses Thyrotropin receptor (Homo sapiens) (UniProt P16473). The assay is described as follows: qHTS assay to identify small molecule agonists of the thyroid stimulating hormone receptor (TSHR) signaling pathway (AID 1224843; calls by dose curve; further: nearly all actives have a fitted effect of over 45% in size). An outline of the steps: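 Agonist activity read as cAMP rise via d2/cryptate HTRF competition, 1 h room-temperature detection, in HEK293 cells expressing TSHR. Fifteen-point titrations, each run in triplicate, with a 30 min room-temperature incubation beforehand.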

A short description of assay [11]: qHTS assay to identify small molecule agonists of the hypoxia (HIF-1) signaling pathway - cell viability counter screen (AID 1224844; calls by dose curve; further: nearly all actives have a fitted effect of over 50% in size). Put shortly: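 HRE-bla ME-180; 0.5% dFBS; cpd 17 h, 37C, 5% CO2; CellTiter-Glo lum., 30 min RT, post-FRET read, same wells.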
The nature of assay [12]: qHTS assay to identify small molecule agonists of H2AX (AID 1224845; active means well fitted activation curve with a large enough effect in the signal ratio in the repeat runs, not every such curve was filed as active; the % refers to the signal ratio; further: potency means the concentration at half of the fitted maximal effect). Put shortly:
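Phospho-H2AX Ser139 measured by HTRF (ex 320 nm; em 665 and 620 nm) after 24 hr antibody incubation. Compounds, 15 concentrations, 0.76% DMSO, were applied to CHO-K1 cells for 3hr at 37C before lysis.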

A short description of assay [13]: qHTS assay to identify small molecule agonists of the hypoxia (HIF-1) signaling pathway (AID 1224846; active means well fitted activation curve with a large enough effect in the signal ratio in the repeat runs, not every such curve was filed as active; the % refers to the signal ratio). Put shortly: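 Reporter induction in HRE-bla ME-180 cells is taken as agonism: cells sit 5 hrs after plating, receive compounds or DMSO only, incubate 17 hrs at 37C under 5% CO2, and are loaded with CCF4-AM for beta-lactamase FRET measurement.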
The nature of assay [14]: qHTS assay to identify small molecule agonists of H2AX - cell viability counter screen (AID 1224847; calls by dose curve; further: top concentration of the series differs between compounds; nearly all actives have a fitted effect of over 30% in size). Put shortly:
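Viability of CHO-K1 (wild type) cells after 3 hr compound exposure was measured by CellTiter-Glo luminescence.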

Assay [15] is described as follows: qHTS assay to identify small molecule antagonists of the estrogen related receptor (ERR) signaling pathway from Tox21 library (AID 1224848). Further: nearly all actives have a fitted effect of over 50% in size. Further: potency means the concentration at half of the fitted maximal effect. An outline of the steps:
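Luciferase luminescence (ONE-Glo, 30 min room temperature) was the read-out. Cells of the NTP-supplied ERR line, 2,000 per well, were given 6 h at 37 C before compound addition in DMSO and 18 h exposure at 37 C.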

Assay [16] can be described thus: qHTS assay to identify small molecule agonists of the estrogen related receptor (ERR) signaling pathway from Tox21 library (AID 1224849; calls by dose curve; further: nearly all actives have a fitted effect of over 15% in size). The note with it: ERR reporter cell line, ONE-Glo luciferase, 18 h. Put shortly: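 Tox21 compounds tested for ERR agonism in an NTP reporter cell line: 18 h treatment at 37 C, then ONE-Glo luminescence.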
A short description of assay [17]: qHTS RealTime-Glo MT Cell Viability Assay in HepG2 cells - 24 hour (AID 1224867). Further: nearly all actives have a fitted effect of over 50% in size. Put shortly: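 Tox21 10K library screened in qHTS format on HepG2 cells carrying RealTime-Glo reagents. Compounds were added after a 5 h preincubation, and the luminescent signal from continuous culture was measured repeatedly during 40 h treatment.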
Assay [18] in a line: qHTS RealTime-Glo MT Cell Viability Assay in HEK293 cells - 32 hour (AID 1224868). Further: nearly all actives have a fitted effect of over 50% in size. Further: potency means the concentration at half of the fitted maximal effect. Put shortly: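 Luminescence generated by NanoLuc from substrate produced by living HEK293 cells served as the viability signal. Each value reflects the reading at its stated time point during continuous 40 h compound exposure at 37 C.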
The nature of assay [19]: A CellTox Green Cytotoxicity Assay to monitor cytotoxicity in HEK293 cells - 0 hour (AID 1224869). Further: nearly all actives have a fitted effect of over 50% in size. Put shortly: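 Tox21 screen in HEK293: membrane-impermeant cyanine dye fluoresces on binding dead-cell DNA; compound pinned 5 h post-seeding, plates held at 37 C, signal read repeatedly through 40 h.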
A short description of assay [20]: qHTS assay to identify small molecule agonists of the estrogen related receptor signaling pathway with the pleiotropic PPARgamma coactivator (PGC) (AID 1224823). Put shortly:
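Compounds dissolved in DMSO are added by pin tool to PGC/ERR cells that have settled for 6 h, and incubation continues 18 h at 37 C. Reporter output is measured as One-Glo luminescence.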
On the % scale 0 is the no-effect control and ±100 the full control effect.

Chain of Thyrotropin receptor (Homo sapiens) (P16473 whole entry, looked up): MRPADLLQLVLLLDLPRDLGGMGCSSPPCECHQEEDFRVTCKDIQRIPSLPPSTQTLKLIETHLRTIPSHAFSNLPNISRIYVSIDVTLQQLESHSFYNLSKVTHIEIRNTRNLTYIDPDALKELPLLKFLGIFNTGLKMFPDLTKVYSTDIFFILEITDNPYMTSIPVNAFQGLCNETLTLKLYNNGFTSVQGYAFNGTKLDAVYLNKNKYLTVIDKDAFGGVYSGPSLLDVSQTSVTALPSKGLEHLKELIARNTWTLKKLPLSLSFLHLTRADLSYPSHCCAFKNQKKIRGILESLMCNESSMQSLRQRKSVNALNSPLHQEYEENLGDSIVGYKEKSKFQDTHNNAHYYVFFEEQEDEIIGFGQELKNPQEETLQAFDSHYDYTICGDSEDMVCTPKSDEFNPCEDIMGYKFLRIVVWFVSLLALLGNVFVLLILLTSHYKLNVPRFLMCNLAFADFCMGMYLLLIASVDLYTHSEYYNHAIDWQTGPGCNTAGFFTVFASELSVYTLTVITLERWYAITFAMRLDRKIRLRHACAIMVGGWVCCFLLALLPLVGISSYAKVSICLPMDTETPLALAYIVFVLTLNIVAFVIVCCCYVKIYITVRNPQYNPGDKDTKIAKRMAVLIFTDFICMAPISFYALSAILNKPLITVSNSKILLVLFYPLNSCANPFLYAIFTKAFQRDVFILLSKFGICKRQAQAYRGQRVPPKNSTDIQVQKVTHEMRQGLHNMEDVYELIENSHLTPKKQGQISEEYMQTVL
Chain of Luciferin 4-monooxygenase (Photinus pyralis) (P08659 whole entry, looked up): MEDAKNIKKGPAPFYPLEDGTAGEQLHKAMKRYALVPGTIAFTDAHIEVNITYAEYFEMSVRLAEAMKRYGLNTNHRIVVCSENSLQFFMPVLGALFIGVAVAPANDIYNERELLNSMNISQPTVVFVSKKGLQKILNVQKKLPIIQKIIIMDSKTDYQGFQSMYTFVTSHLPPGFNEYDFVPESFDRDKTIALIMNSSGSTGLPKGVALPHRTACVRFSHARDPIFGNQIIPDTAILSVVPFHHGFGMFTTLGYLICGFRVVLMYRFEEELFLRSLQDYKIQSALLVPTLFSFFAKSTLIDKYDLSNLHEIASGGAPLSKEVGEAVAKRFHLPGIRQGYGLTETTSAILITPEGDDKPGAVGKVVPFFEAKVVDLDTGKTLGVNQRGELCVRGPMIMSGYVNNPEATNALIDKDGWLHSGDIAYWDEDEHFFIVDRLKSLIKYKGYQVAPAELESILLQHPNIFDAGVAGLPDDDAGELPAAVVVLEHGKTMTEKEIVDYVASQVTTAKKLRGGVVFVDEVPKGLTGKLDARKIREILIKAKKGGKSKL
Chain of Nuclear receptor subfamily 1 group I member 3 (Homo sapiens) (Q14994 whole entry, looked up): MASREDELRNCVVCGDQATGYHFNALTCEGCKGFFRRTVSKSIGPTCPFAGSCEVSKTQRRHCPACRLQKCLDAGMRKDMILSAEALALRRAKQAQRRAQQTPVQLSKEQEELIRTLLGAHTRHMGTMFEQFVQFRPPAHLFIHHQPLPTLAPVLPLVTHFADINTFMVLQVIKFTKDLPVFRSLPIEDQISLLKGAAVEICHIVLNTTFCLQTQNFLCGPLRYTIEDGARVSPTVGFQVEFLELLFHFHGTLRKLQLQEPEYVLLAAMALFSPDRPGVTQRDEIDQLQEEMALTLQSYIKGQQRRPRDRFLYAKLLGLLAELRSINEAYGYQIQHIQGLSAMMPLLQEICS

Take `C=C(C)C(=O)OCCCCCCCCCCCC`: the Potency entry in assay [1], in assay [2], in assay [3], in [4], in [5] and in assay [6] was “inactive” in each case. In addition, the Potency entry in assay [7], in assay [8], in assay [9], in assay [10], in assay [11] and in assay [12] was “inactive” in each case. In addition, the Potency entry in assay [14], in [15], in assay [17] and in assay [18] was “inactive” throughout. In addition, the outcome in assay [13] was inactive. For the same compound, the activity change, positive = activation in [16] (at 92.4 µM (top of the series)) is 5.32% (inactive) and 1.41% (inactive).

As for `CCCCOCCO`, the Potency result in [1], in [2], in [3], in assay [4], in [5] and in assay [6] was “inactive” each time. Moreover, the Potency result in assay [7], in assay [8], in assay [9], in assay [10], in [11] and in assay [12] was “inactive” each time. The Potency result in assay [15], in assay [17] and in [18] was “inactive” in each case. The result in assay [13] was inactive. The activity change, positive = activation in assay [16] (at 92.4 µM (top of the series)) is 5.31% (inactive) and -0.958% (inactive).

On to `Cc1ccc(C(=O)O)o1`, for which the Potency entry in [1], in [2], in assay [3], in [4], in [5] and in assay [6] was “inactive” throughout. The Potency result in [7], in assay [10], in assay [11], in assay [12], in assay [17] and in [18] was “inactive” throughout. Further, the Potency result in assay [19] was “inactive”. The compound was called inactive in assay [13].

Turning to `Oc1ccc(OCc2ccccc2)cc1`, the Potency result in [1], in assay [3], in assay [4], in assay [5], in [7] and in [10] was “inactive” throughout. Further, the Potency result in assay [11] and in assay [17] was “inactive” throughout. In addition, the Potency in assay [2] was 31.1 µM (active) and 17.4 µM (active); in assay [6], 23.8 µM (active); in assay [12] it was 22.1 µM (active) and inactive; in assay [18], 1.07 µM (active) and inactive. Besides, the result in [13] was inactive.

Take `CC(=O)Nc1ccc(C(=O)O)cc1`: the Potency result in [1], in [2], in assay [3], in assay [4], in assay [6] and in assay [7] was “inactive” in each case. For the same compound, the Potency result in [10], in assay [11], in [12], in [14], in [17] and in [18] was “inactive” in each case.

With `CC[Si](OC(C)=O)(OC(C)=O)OC(C)=O`, the Potency result in assay [1], in assay [2], in assay [3], in assay [4], in assay [5] and in assay [6] was “inactive” each time. Moreover, the Potency entry in assay [7], in [10], in assay [11], in assay [12], in assay [14] and in [17] was “inactive” throughout. In addition, the Potency entry in assay [18] and in assay [19] was “inactive” each time. The call in assay [13] was inactive.

For `CCCCC/C=C\C/C=C\CCCCCCCC(=O)OC`, the Potency entry in assay [1], in [2], in assay [3], in assay [4], in [5] and in [6] was “inactive” throughout. Besides, the Potency entry in assay [7], in assay [10], in assay [11], in assay [12], in assay [17] and in assay [18] was “inactive” in each case. For the same compound, the call in assay [13] was inactive.

For the compound `CC#C[C@]1(O)CC[C@H]2[C@@H]3CCC4=CC(=O)CCC4=C3[C@@H](c3ccc(N(C)C)cc3)C[C@@]21C`, the Potency entry in [20], in assay [2], in [6], in [7], in assay [9] and in assay [10] was “inactive” throughout. Besides, the Potency result in assay [11], in assay [14], in assay [17] and in assay [19] was “inactive” in each case. Besides, the Potency was 21.7 µM (active) and 29.8 µM (active) in assay [8]; 26.6 µM (active) in assay [15]; 49 µM (active) in assay [18]. In addition, the activity change, positive = activation in [16] (at 42.5 µM (top of the series)) was -53.3% (inactive); in assay [16] (at 92.4 µM (top of the series)), -62.2% (inactive).
